The list is not random: actives were taken first. Their share in the collection is about 1.7%.
SUMO1-SIM PPI – modulators of human SUMO1-mediated protein-protein interactions; P63165; SUMO1 binding to a labelled peptide, TR-FRET, 1 h; inhibition, % at 20 µM; 0.33% of 360,000 active; AID 602429; in the data active means inhibition above about 37%
ATG4B inh – blocks human ATG4B protease cleavage of LC3 substrate | ATG4B cleavage of LC3-PLA2, NBD-HPC fluorescence, 1 h | inhibition, % at 8.33 µM | 0.51% of 340,000 active | AID 504462; in the data active means inhibition above about 40%
Target sequence (Q9Y4P1 whole entry, looked up): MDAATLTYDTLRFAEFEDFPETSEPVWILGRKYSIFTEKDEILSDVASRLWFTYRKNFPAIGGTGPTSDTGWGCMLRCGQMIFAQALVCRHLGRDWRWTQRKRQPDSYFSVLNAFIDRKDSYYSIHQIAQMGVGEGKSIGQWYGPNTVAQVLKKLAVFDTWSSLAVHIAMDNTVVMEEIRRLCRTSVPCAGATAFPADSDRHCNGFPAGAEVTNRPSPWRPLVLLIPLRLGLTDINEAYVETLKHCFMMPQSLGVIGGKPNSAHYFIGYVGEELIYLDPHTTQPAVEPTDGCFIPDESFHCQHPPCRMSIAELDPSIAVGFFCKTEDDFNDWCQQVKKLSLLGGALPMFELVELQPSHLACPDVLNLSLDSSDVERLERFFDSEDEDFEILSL
Rin1-Abl PPI inh – human Rin1-Abl interaction inhibition; TR-FRET Rin1/Abl binding, biochemical; 0.4% of 360,000 active; inhibition, % at 7.35 µM; in the data active means inhibition above about 5%, passing the limit was not always enough
Neddylation inh – inhibitors of human cullin neddylation | inhibition, % at 25 µM | TR-FRET cullin neddylation, biochemical | 0.58% of 360,000 active | P61081+Q13564; in the data active means inhibition above about 36%
ATG4B confirm – confirmation of human ATG4B inhibitors; shares compounds with ATG4B inh; ATG4B protease fluorescent substrate cleavage assay; inhibition, % at 8.33 µM; 92% of 320 active; in the data active means inhibition above about 39%
PLA2 counter – counter-screen for ATG4B inhibitors: human phospholipase A2; purified PLA2, NBD-C6-HPC fluorescence, 45 min; 66% of 1,600 active; inhibition, % at 8.33 µM; shares compounds with ATG4B inh; AID 588402; in the data active means inhibition above about 50%
Target sequence (P04054 whole entry, looked up): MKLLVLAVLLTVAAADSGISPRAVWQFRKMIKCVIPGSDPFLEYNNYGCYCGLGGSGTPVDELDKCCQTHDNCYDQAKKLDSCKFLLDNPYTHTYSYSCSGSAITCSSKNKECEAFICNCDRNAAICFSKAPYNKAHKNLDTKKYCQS
A number is an active result.

`Cc1c(Cl)cccc1NC(=S)N1CCCN(Cc2ccccc2F)C1` gave SUMO1-SIM PPI inactive, ATG4B inh 63.7, Rin1-Abl PPI inh inactive, Neddylation inh inactive and PLA2 counter 56.3.
O=C(O)CCC(C(=O)O)N1C(=O)C2C3CCC(C3)C2C1=O (centres undefined) was read as SUMO1-SIM PPI inactive, Rin1-Abl PPI inh inactive and Neddylation inh inactive.
`CCCCCCn1c(=O)n2n(c1=O)C[C@]1(OC(=O)NCc3ccco3)CN(S(=O)(=O)c3ccc(C)cc3)C[C@]1(O)C2` gave SUMO1-SIM PPI inactive, Rin1-Abl PPI inh inactive and Neddylation inh inactive.
Screening CCCNC(=O)C1(C)CCCN(Cc2ccccc2F)C1 (centres undefined) returned SUMO1-SIM PPI inactive, Rin1-Abl PPI inh inactive and Neddylation inh inactive.
`CC1=CC(C)(C)N2C(=O)C3(NCCc4c3[nH]c3ccccc43)c3cc(C)cc1c32` (centres undefined) gave SUMO1-SIM PPI inactive, ATG4B inh 58, Rin1-Abl PPI inh inactive, Neddylation inh inactive and PLA2 counter 69.
Screening Cn1cccc1C(=O)NC(=O)COC(=O)CC12CC3CC(CC(C3)C1)C2 returned SUMO1-SIM PPI inactive, ATG4B inh 62, Rin1-Abl PPI inh inactive, Neddylation inh inactive and PLA2 counter 54.
For COCCN(C(=O)COC(=O)CCC1CCCCC1)c1c(N)n(Cc2ccccc2)c(=O)[nH]c1=O the results were SUMO1-SIM PPI inactive, Rin1-Abl PPI inh inactive and Neddylation inh inactive.
Screening CCC(CC)C(C(=O)NCc1ccccc1)N(C)Cc1ccc(Cl)c(Cl)c1 (centres undefined) returned SUMO1-SIM PPI inactive and Neddylation inh inactive.
Screening COCc1cn(-c2nc3ccccc3s2)nn1 returned SUMO1-SIM PPI inactive and Neddylation inh inactive.
Screening Cc1ccc(NC(=O)CCC(=O)NN=Cc2ccc(C)o2)c(C)c1 returned SUMO1-SIM PPI inactive, Rin1-Abl PPI inh inactive and Neddylation inh inactive.
Screening O=C(O)Cc1sc(NC2CCCCC2)nc1-c1ccc(Cl)cc1 returned SUMO1-SIM PPI inactive, ATG4B inh 53.8, Rin1-Abl PPI inh inactive, Neddylation inh inactive, ATG4B confirm 64.6 and PLA2 counter inactive.
For Cc1ccccc1OCC(=O)Nc1cc(S(=O)(=O)N2CCCCC2)ccc1N1CCN(C)CC1 the results were SUMO1-SIM PPI inactive, ATG4B inh 46, Rin1-Abl PPI inh inactive, Neddylation inh inactive and PLA2 counter 50.
For CCc1nc(N2CCCCC2C)c2oc3ccccc3c2n1 (centres undefined) the results were SUMO1-SIM PPI inactive, ATG4B inh 45, Rin1-Abl PPI inh inactive, Neddylation inh inactive and PLA2 counter 56.
For CC(C)=CCC/C(C)=C/Cc1c(O)ccc(C(=O)/C=C/c2ccc(O)cc2)c1O the results were SUMO1-SIM PPI inactive, ATG4B inh inactive, Rin1-Abl PPI inh inactive and Neddylation inh inactive.
`CCCC(=O)N1CCCC(c2cc(C(=O)Nc3ccccc3)no2)C1` (centres undefined) gave SUMO1-SIM PPI inactive, Rin1-Abl PPI inh inactive and Neddylation inh inactive.
Screening CCNC(=O)C1CCCN(C(=O)c2ccccc2F)CC1 (centres undefined) returned SUMO1-SIM PPI inactive, Rin1-Abl PPI inh inactive and Neddylation inh inactive.
Screening Cc1c(Cl)cccc1NC(=S)NCCc1ccc(Cl)cc1 returned SUMO1-SIM PPI inactive, ATG4B inh 85.6, Rin1-Abl PPI inh inactive, Neddylation inh inactive and PLA2 counter 88.6.
Cc1cc(C)nc(/N=C(\N)Nc2ccc(OCCC(C)C)cc2)n1 was read as SUMO1-SIM PPI inactive, ATG4B inh inactive, Rin1-Abl PPI inh inactive and Neddylation inh inactive.
`CCOC(=O)C1=C[C@@H](C(C)(C)C)N(S(=O)(=O)c2ccc(C)cc2)[C@H]1c1cccc(Cl)c1` gave SUMO1-SIM PPI inactive, Rin1-Abl PPI inh inactive and Neddylation inh inactive.
For COC(=O)C(Cc1ccc(OC(=O)c2ccccc2Cl)cc1)N1Cc2ccccc2C1=O (centres undefined) the results were SUMO1-SIM PPI inactive, ATG4B inh 82.6, Rin1-Abl PPI inh inactive, Neddylation inh inactive and PLA2 counter 86.2.
Screening Cc1nc2c(C(=O)NCCc3ccccc3Cl)c[nH]n2c(=O)c1Cl returned SUMO1-SIM PPI inactive, ATG4B inh 43, Rin1-Abl PPI inh inactive, Neddylation inh inactive and PLA2 counter 57.
Screening COc1ccccc1C(=O)N1CCN(c2ccc(N3CCOCC3)nn2)CC1 returned SUMO1-SIM PPI inactive, ATG4B inh inactive and Rin1-Abl PPI inh inactive.
For S=C(NCc1ccccc1)NCc1cccc(Cl)c1 the results were SUMO1-SIM PPI inactive, ATG4B inh 63.9, Rin1-Abl PPI inh inactive, Neddylation inh inactive and PLA2 counter 77.6.
For CCOc1cc(/C=C2\CCC/C(=C\c3cc(Cl)c(O)c(OCC)c3)C2=O)cc(Cl)c1O the results were SUMO1-SIM PPI inactive, ATG4B inh 44.4, Rin1-Abl PPI inh inactive, Neddylation inh inactive and PLA2 counter 50.6.
N#Cc1ccccc1NC(=O)c1ccc2c(Cl)c3c(nc2c1)CCCC3 was read as SUMO1-SIM PPI inactive, ATG4B inh 47.8, Rin1-Abl PPI inh inactive, Neddylation inh inactive and PLA2 counter inactive.
Screening Cc1ccccc1S(=O)(=O)N(C)C[C@@H]1OCc2ccccc2-c2c(n(C)c3ccccc23)C(=O)N([C@H](C)CO)C[C@@H]1C returned SUMO1-SIM PPI inactive, Rin1-Abl PPI inh inactive and Neddylation inh inactive.
`COc1ccccc1N1CCN(S(=O)(=O)c2ccc3nc(-c4ccccc4)[nH]c3c2)CC1` gave SUMO1-SIM PPI inactive, ATG4B inh 59, Rin1-Abl PPI inh inactive, Neddylation inh inactive and PLA2 counter 58.
`COc1cc(CCc2ccccc2)c(C(=O)O)c(O)c1CC=C(C)C` gave SUMO1-SIM PPI inactive, ATG4B inh 75, Rin1-Abl PPI inh inactive, Neddylation inh inactive and PLA2 counter 86.
For Cc1ccc(S(=O)(=O)N2CCN(C(=O)COC(=O)COc3ccccc3C(C)C)CC2)c(C)c1 the results were SUMO1-SIM PPI inactive, ATG4B inh inactive, Rin1-Abl PPI inh inactive and Neddylation inh inactive.
CCOc1cc(/C=C2\SC(=O)N(CC(=O)Nc3ccccc3F)C2=O)cc([N+](=O)[O-])c1O was read as SUMO1-SIM PPI inactive, ATG4B inh 42.5, Rin1-Abl PPI inh inactive, Neddylation inh inactive, ATG4B confirm 58.8 and PLA2 counter inactive.
For Cc1[nH]nc2c1C(c1ccccc1)C1=C(CC(C)(C)CC1=O)N2 (centres undefined) the results were SUMO1-SIM PPI inactive, ATG4B inh inactive, Rin1-Abl PPI inh inactive and Neddylation inh inactive.
COc1ccc(NS(=O)(=O)c2cc([N+](=O)[O-])ccc2NN=Cc2ccccc2OCC(=O)O)cc1 was read as SUMO1-SIM PPI inactive, ATG4B inh inactive, Rin1-Abl PPI inh inactive and Neddylation inh inactive.
Screening Cc1ccccc1OCC(=O)NCc1ccccc1 returned SUMO1-SIM PPI inactive, ATG4B inh inactive, Rin1-Abl PPI inh inactive and Neddylation inh inactive.
Screening O=C(CN1C(=O)COc2ccccc21)NCCCN1CCc2ccccc2C1 returned SUMO1-SIM PPI inactive, ATG4B inh 76, Rin1-Abl PPI inh inactive, Neddylation inh inactive and PLA2 counter inactive.
